In the library only some 0.95% were active in any assay of this set; here they are far more common.
Resorufin autofl: compound fluoresces in the resorufin spectral region. Compound fluorescence, resorufin region 547/598 nm, buffer; stronger effect = higher value. max dye-equivalent concentration, M. 59,000 tested, 0.04% active
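Tris 100 mM pH 8.0; compound added, 15 min RT; CCD imager read, ex 547 nm/em 598 nm; signal normalized to resorufin standard curve (six concentrations per plate) as dye-equivalent concentration.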
TexasRed autofl: compounds fluorescent in Texas Red spectral region; max dye-equivalent concentration, M; Compound fluorescence, Texas Red channel, 547/618 nm; stronger effect = higher value; 59,000 tested, 0.06% active; in the data active = max dye-equivalent concentration above about 10 nM; inconclusive = between about 1.1 nM and that limit
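Texas Red-region profiling: compounds in 100 mM Tris pH 8.0 were read at 547/618 nm after 15 min at room temperature. Intensities were normalized against a six-point Texas Red standard series to give dye-equivalent concentration.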
Rhodamine fluor: rhodamine region autofluorescence; Rhodamine-region fluorescence, 547/598 nm, Tris buffer; stronger effect = higher value; max dye-equivalent concentration, M; 59,000 tested, 0.05% active; in the data active = max dye-equivalent concentration above about 11 nM; inconclusive = between about 1.1 nM and that limit
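Compound fluorescence in 100 mM Tris, pH 8.0, read after 15 min at room temperature with 547 nm excitation and 598 nm emission. Output is dye-equivalent concentration from an on-plate rhodamine standard series.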
Fluorescein fluor: compound fluoresces in the fluorescein spectral region | 59,000 tested, 0.91% active | Compound autofluorescence, 480/540 nm, fluorescein-equivalent; stronger effect = higher value | max fluorescein-equivalent concentration, M; in the data active = max fluorescein-equivalent concentration above about 10 nM; inconclusive = between about 1.1 nM and that limit
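In this qHTS profile, compound fluorescence was measured with a 480 nm/540 nm filter pair following a 15-min room-temperature incubation in 100 mM Tris (pH 8.0). A six-point fluorescein series on each plate served for normalization.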
A488 autofl: compound fluoresces in the A488 spectral region | 59,000 tested, 0.1% active | compound autofluorescence, A488 spectral region, dye equivalency; Compound Type: qHTS ECL - MLSMR | max dye equivalency, M
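Autofluorescence read at ex 480/em 540 nm after 15 min RT in 100 mM Tris pH 8.0; compound signal normalized to A488 standard series on each plate, reported as dye-equivalent concentration at each test concentration.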
A647 fluor: compound autofluorescence in A647 spectral region | AID 592 | max dye-equivalent concentration, M | Compound fluorescence, A647 channel (570/671 nm), Tris buffer | 59,000 tested, under 10 active;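 note: values scaled relative to a standard on each plate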
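Each compound's intrinsic fluorescence at 570 nm excitation and 671 nm emission is measured across its concentration series in 100 mM Tris, pH 8.0, after 15 min at room temperature, and reported relative to an A647 curve.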
Active calls of the source: *; i = inactive; ? = inconclusive; ! = not confirmed by another sample. Unless noted, the rule behind the calls is not given here.

SMILES	Resorufin autofl	TexasRed autofl	Rhodamine fluor	Fluorescein fluor	A488 autofl	A647 fluor
O=C(CC1NC(=O)NC1=O)Nc1cccc2ccccc12 (stereo not given)	i	i	i	4.3e-08M*	?	1e-09
O=C1CC(/C=C/c2ccco2)=Nc2ccccc2N1	i	?	i	3.6e-08M*	?	2.2e-08
O=C(COC(=O)CCc1c[nH]c(=O)[nH]1)Nc1ccccc1	i	i	i	1.8e-08M*	i	1e-09
N#CC(C(=O)NC1CC1)c1nc2ccccc2nc1N1CCN(C/C=C/c2ccccc2)CC1 (stereo not given)	i	i	i	1.3e-07M*	?	1e-09
N#CC1=C(N)SC(N)=C(C#N)C1c1ccnc2ccccc12	i	i	i	?	i	4.4e-08
COCCNc1nc(-c2ccccc2OC)nc2ccccc12	i	i	i	?	i	5.1e-09
CCOC(=O)c1cc2c(=O)n3ccccc3nc2n(Cc2ccc(Cl)cc2)c1=N	i	i	i	3.4e-07M*	2.6e-08M*	1e-09
CCOC(=O)C1=C(C)NC(C)=C(C(=O)OC)[C@H]1c1cccc(Cl)c1Cl	i	i	i	?	i	1e-08
C[C@@H]1O[C@H](O[C@@H]2[C@@H](Oc3cc(O)c4c(c3)O[C@H](c3ccc(O)cc3)CC4=O)O[C@@H](CO)[C@@H](O)[C@H]2O)[C@@H](O)[C@H](O)[C@@H]1O	i	i	i	?	i	3e-08
CCN1CCc2c(sc3c2c(NCc2ccco2)nc2nnnn23)C1	i	i	i	1.3e-08M*	i	1e-09
C=C1C[C@@]23C[C@]1(O)CC[C@@H]2[C@]12C=C[C@@H](O)[C@@](C)(C(=O)O1)[C@@H]2[C@@H]3C(=O)O	i	i	i	i	i	2.7e-08
O=C(NC12CC3CC(CC(C3)C1)C2)c1cnccn1	i	?	i	1.1e-08M*	i	1.8e-09
Cc1ccc(/C=c2\sc3nc(-c4cccs4)nn3c2=O)o1	i	?	i	1.3e-08M*	i	1e-09
COCCNC(=O)C(C#N)c1nc2ccccc2nc1N1CCCCCC1 (stereo not given)	i	i	i	?	i	2.7e-08
CCN1CC=C2C(C#N)=C(N)C(C#N)(C#N)C(c3cc(Cl)ccc3Cl)C2C1 (stereo not given)	i	i	i	2.4e-08M*	i	5.2e-08
Cc1cccn2c(=O)c3cc(C#N)c(=NC(=O)c4ccncc4)n(CCCOC(C)C)c3nc12	i	?	i	1.7e-08M*	i	3e-09
Cc1cc(C)c2c(=O)[nH]c(=O)n(Cc3ccccc3)c2n1	i	i	i	1.3e-08M*	i	1.2e-08
CCCn1c(=NC(=O)c2ccncc2)c(C#N)cc2c(=O)n3cccc(C)c3nc21	i	i	i	1.2e-08M*	i	9.1e-09
Cc1cccc(S(=O)(=O)c2c(N)n(Cc3ccco3)c3nc4ccccc4nc23)c1	i	i	i	1.7e-08M*	i	1.5e-08
CC(=O)Nc1c2c3c(cccc3n(C)c1=O)C(=O)c1ccccc1-2	i	i	i	1.7e-08M*	?	1e-09
CC(C)N1CC=C2C(C#N)=C(N)C(C#N)(C#N)C(c3ccccc3)C2C1 (stereo not given)	i	i	i	1.6e-07M*	?	5.5e-08
Cc1noc(C)c1C(=O)N1CCC[C@@]2(CCN(C(=O)Nc3ccccc3)C2)C1	i	i	i	i	i	5.4e-09
CCOC(=O)C1=C(CSc2nc3c(cc2C#N)CN(C)CC3)OC(N)=C(C#N)C1c1ccccc1 (stereo not given)	i	i	i	3.4e-08M*	i	1e-09
NCCN1C(=O)c2ccccc2[C@@]1(O)c1ccc(Cl)cc1	i	i	i	i	i	1e-09
COc1ccc2nc(N3CCC(O)CC3)c(C#N)cc2c1	i	i	i	2.3e-08M*	i	1e-09
SMILES	Resorufin autofl	TexasRed autofl	Rhodamine fluor	Fluorescein fluor	A488 autofl	A647 fluor
C=C[C@H]1CN2CC[C@@H]1C[C@H]2[C@@H](O)c1ccnc2ccc(OC)cc12	i	i	i	?	i	6.1e-08
CN(C)CC[C@H](c1ccc(Cl)cc1)c1ccccn1	i	?	i	1.3e-08M*!	i	9.6e-09
COCCn1c(=O)c(-c2cccc(C#N)c2)nc2cnc(N3CCOCC3)nc21	i	i	i	i	i	1e-09
NC(=O)c1cc2ccc(O)cc2oc1=Nc1ccccc1	i	i	i	?	i	2.5e-08
Nc1c2c(nc3ccccc13)CCC[C@H]2O	i	i	i	i	i	1e-09
Cc1ccc(NC(=O)COC(=O)CCc2c[nH]c(=O)[nH]2)cc1	i	i	i	?	i	1.3e-08
Cc1c(N=Cc2ccc(Cl)o2)c(=O)n(-c2ccccc2)n1C	i	i	i	?	i	3.1e-08
Clc1nc(NCCc2ccccc2)c2ncn(-c3ccccc3)c2n1	i	i	i	i	i	1e-09
OC[C@@H]1O[C@@H](n2cnc3c(NCCc4ccccc4)ncnc32)[C@@H](O)[C@H]1O	i	i	i	i	i	1.4e-08
CCN1C(=O)/C(=C\N2CCCc3ccccc32)SC1=S	i	?	i	2e-08M*	i	2.7e-09
Cc1cc(-c2ccccc2C(=O)O)on1	i	?	i	?	i	1.8e-08
CCOC(=O)C1CCCN(c2nc3ccccc3nc2C(C#N)C(=O)OCC)C1 (stereo not given)	i	i	i	1.1e-08M*	i	3e-09
O=C(c1ccccc1C(=O)N1CCN(c2ccccc2)CC1)N1CCN(c2ccccc2)CC1	i	i	i	1.5e-08M*	i	1.3e-08
CCNc1c2c3c(cccc3n(C)c1=O)C(=O)c1ccccc1-2	?	?	1.2e-08M*	2.5e-06M*	1.4e-07M*	4.2e-09
O=C(c1cnn2c(C(F)(F)F)cc(-c3ccc4c(c3)OCO4)nc12)N1CCCCC1	i	i	i	i	i	3.3e-08
N#Cc1c(N)sc(=S)c2c1CCCC2	i	?	i	6.8e-08M*	?	1e-08
CCc1c(C)c(C#N)c2nc3ccccc3n2c1-n1nc(C)cc1C	i	i	i	?	i	5.9e-08
CN1CCN(C(=O)CSc2nc(-c3cccs3)cc(-c3cccs3)c2C#N)CC1	i	?	i	2e-08M*	i	2.6e-08

Screens (PubChem)
